Experimental data taken from PubChem BioAssay (NCATS).
Inconclusive results are not listed. Activity calls are given as the source filed them. Calls follow the shape of the dose curve; as a rule, active = well fitted curve in the direction sought with a large enough effect; inconclusive = small, poorly fitted or top-dose-only effect, or another doubt; inactive = no such curve, though single readings can be large; an effect the other way counts as inactive or inconclusive.

Assays:
[1] = Quantitative highthroughput screen to assess conditional lethalithy of NOMO1 cells grown in RPMI1640 with untreated serum (RPMI+s) (AID 1963876); settings: NOMO1 AML cells in RPMI+serum, CellTiter-Glo viability, 48 h; series mostly up to 45.8 µM; also: nearly all actives have a fitted effect of over 35% in size; also: potency is read from the fitted curve at half-maximal effect;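 as to viability: 100% = DMSO wells and 0% = empty wells without cells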
In short: (§1)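 Each medium arm—HPLM with 10% dialyzed FBS, or RPMI1640 with 5 mM glucose and 10% untreated or dialyzed FBS—was screened against an 11-point, 3-fold compound titration for 48 h at 37 °C, with CellTiter-Glo luminescence as endpoint.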

[2] = Quantitative highthroughput screen to assess conditional lethalithy of NOMO1 cells grown in RPMI1640 with dialyzed fetal bovine serum (RPMI+ds) (AID 1963877); settings: NOMO1 in RPMI+dialyzed FBS viability, ATP luminescence, 48 h; series mostly up to 45.8 µM; also: nearly all actives have a fitted effect of over 30% in size; also: potency is read from the fitted curve at half-maximal effect;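 as to viability: 100% = DMSO control wells and 0% = empty wells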
In short: as §1

[3] = Quantitative highthroughput screen to assess conditional lethalithy of NOMO1 cells grown in Human Plasma-Like Medium with dialyzed fetal bovine serum (HPLM+ds) (AID 1963878); settings: NOMO1 AML cells in HPLM+ds, CellTiter-Glo viability, 48 h; series mostly up to 45.8 µM; also: nearly all actives have a fitted effect of over 35% in size; also: potency is read from the fitted curve at half-maximal effect;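 as to viability: 100% = DMSO wells and 0% = empty wells on each plate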
In short: as §1

[4] = Quantitative highthroughput screen to assess conditional lethalithy of P12 Ichikawa cells grown in Human Plasma-Like Medium with dialyzed fetal bovine serum (HPLM+ds) (AID 1963879); settings: ATP luminescence, 48 h; Potency: viability; series mostly up to 45.8 µM; also: nearly all actives have a fitted effect of over 35% in size; also: potency is read from the fitted curve at half-maximal effect
In short: as §1

[5] = Quantitative highthroughput screen to assess conditional lethalithy of SEM cells grown in RPMI1640 with unreated serum (RPMI+s) (AID 1963883); settings: SEM B-ALL cells, CellTiter-Glo viability, 48 h; series mostly up to 45.8 µM; also: nearly all actives have a fitted effect of over 35% in size; also: potency is read from the fitted curve at half-maximal effect;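 as to viability: 100% = DMSO wells and 0% = empty wells without cells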
In short: as §1

[6] = Quantitative highthroughput screen to assess conditional lethalithy of SEM cells grown in RPMI1640 with dialyzed fetal bovine serum (RPMI+ds) (AID 1963884); settings: SEM B-ALL cells, RPMI+dialyzed FBS, CellTiter-Glo viability, 48 h; series mostly up to 45.8 µM; also: nearly all actives have a fitted effect of over 35% in size; also: potency is read from the fitted curve at half-maximal effect;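 as to viability: 100% = DMSO control wells and 0% = empty wells without cells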
In short: as §1

[7] = Quantitative highthroughput screen to assess conditional lethalithy of P12 Ichikawa cells grown in RPMI1640 with untreated serum (RPMI+s) (AID 1963881); settings: ATP luminescence, 48 h; Potency: viability; series mostly up to 45.8 µM; also: nearly all actives have a fitted effect of over 35% in size; also: potency is read from the fitted curve at half-maximal effect;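 as to viability: 100% = DMSO wells and 0% = empty wells without cells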
In short: as §1

[8] = Quantitative highthroughput screen to assess conditional lethalithy of SEM cells grown in Human Plasma-Like Medium with dialyzed fetal bovine serum (HPLM+ds) (AID 1963882); settings: SEM B-ALL cells in HPLM+ds, CellTiter-Glo viability, 48 h; series mostly up to 45.8 µM; also: nearly all actives have a fitted effect of over 35% in size; also: potency is read from the fitted curve at half-maximal effect
In short: as §1

[9] = Quantitative highthroughput screen to assess conditional lethalithy of P12 Ichikawa cells grown in RPMI1640 with dialyzed fetal bovine serum (RPMI+ds) (AID 1963880); settings: ATP luminescence, 48 h; Potency: P12-Ichikawa viability; series mostly up to 45.8 µM
In short: as §1

[10] = Cellular viability qHTS for adrenocortical cancer (ACC) cell line SW-13 (AID 1963989); settings: SW-13 ACC cells viability, CellTiter-Glo, 48 h; activity (max response): hits give low values;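 also: cells grown in serum-free medium with ITS supplement; % is scaled to controls: 0 for no effect and ±100 for the full control effect; nearly all actives have a fitted effect of over 65% in size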
In short: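 IC50 and maximal-response values come from four-parameter logistic fits of titration data. SW-13 cells in serum-free medium received compounds (up to 46 uM final) for 48 h before CellTiter-Glo luminescence.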

[11] = Cellular viability qHTS for adrenocortical cancer (ACC) cell line NCI-H295R (AID 1963990); settings: CellTiter-Glo ATP luminescence, 48 h; series mostly up to 46.1 µM;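 also: 0% = DMSO only wells and -100% = full killing with cytotoxic reference compound; nearly all actives have a fitted effect of over 60% in size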
In short: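 Adrenocortical carcinoma cells, suspended at 300 000 cells/mL in serum-free DMEM plus ITS, rested overnight before pin transfer of compound. After two days' incubation, ATP-dependent luminescence was recorded and curve-fitted.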

CC(=O)OCC(=O)[C@@]12N=C(C)O[C@H]1C[C@H]1[C@@H]3CCC4=CC(=O)C=C[C@]4(C)[C@@H]3[C@@H](O)C[C@@]12C
active: Potency [4] 4.18 µM | Potency [5] 23.5 µM | Potency [6] 20.9 µM
inactive: Potency [1] | Potency [2] | Potency [3]

C[C@H]1[C@H](O)O[C@@H]2O[C@@]3(C)CC[C@@H]4[C@H](C)CC[C@@H]1[C@@]24OO3
active: Potency [1] 1.87 µM | Potency [2] 2.09 µM | Potency [3] 2.09 µM | Potency [7] 2.96 µM | Potency [8] 4.18 µM | Potency [5] 4.69 µM | Potency [6] 3.32 µM

CCNC(=O)[C@H]1O[C@@H](n2cnc3c(N)nc(NCCc4ccc(CCC(=O)O)cc4)nc32)[C@H](O)[C@H]1O
inactive: Potency [1] | Potency [2] | Potency [3] | Potency [9] | Potency [7] | Potency [8] | Potency [6]

C[C@]12CCC(=O)C=C1CC[C@@H]1[C@H]2[C@@H](O)C[C@@]2(C)[C@H]1CC[C@]2(O)C(=O)CO
inactive: Potency [1] | Potency [2] | Potency [3] | Potency [8]

C[C@]12CC[C@H](O)CC1=CC[C@@H]1[C@H]2CC[C@]2(C)C(c3cccnc3)=CC[C@H]12
inactive: Potency [1] | Potency [2] | Potency [3] | Potency [9] | Potency [7] | Potency [8] | Potency [5] | Potency [6]

CC(C)(C)NC(=O)[C@H]1CN(Cc2cccnc2)CCN1C[C@@H](O)C[C@@H](Cc1ccccc1)C(=O)N[C@H]1c2ccccc2C[C@H]1O
inactive: Potency [1] | Potency [2] | Potency [3] | Potency [8]

O=C1c2c(O)cc(O)cc2O[C@H](c2cc(O)c(O)c(O)c2)[C@H]1O
inactive: Potency [1] | Potency [2] | Potency [3] | Potency [7]
active: Potency [6] 5.26 µM

CCOC(=O)[C@H](CCc1ccccc1)N[C@@H](C)C(=O)N1CCCC1C(=O)O (stereo partly specified)
inactive: Potency [1] | Potency [2] | Potency [3] | Potency [9] | Potency [7] | Potency [8] | Potency [5]

O=C(O)[C@H]1O[C@H](Oc2cc3oc(-c4ccccc4)cc(=O)c3c(O)c2O)[C@H](O)[C@@H](O)[C@H]1O
active: Potency [7] 18.7 µM | Potency [8] 18.7 µM | Potency [5] 18.7 µM
inactive: Potency [1] | Potency [2] | Potency [3]

CC(=O)SC[C@@H](C)C(=O)N1CCC[C@H]1C(=O)N[C@@H](Cc1ccccc1)C(=O)O
inactive: Potency [1] | Potency [2] | Potency [3] | Potency [4] | Potency [7] | Potency [5] | activity (max response) [10] 16.6% | Potency [11]

CC(Cc1ccc(O)c(O)c1)(NN)C(=O)O (stereo unspecified)
inactive: Potency [1] | Potency [2] | Potency [3] | Potency [4] | Potency [8] | activity (max response) [10] 0.463% | Potency [11]

CCCCCCCCCCCCCCCC(=O)OC[C@@H](NC(=O)C(Cl)Cl)[C@H](O)c1ccc([N+](=O)[O-])cc1
inactive: Potency [1] | Potency [2] | Potency [3] | Potency [9] | Potency [7] | Potency [8] | Potency [6]

CN[C@@H]1[C@@H](O)[C@@H](O[C@@H]2[C@@H](O)[C@H](O[C@H]3O[C@H](CN)[C@@H](O)[C@H](O)[C@@H]3O)[C@@H](N)C[C@@H]2NC(=O)[C@@H](O)CN)OC[C@]1(C)O
inactive: Potency [1] | Potency [2] | Potency [3] | Potency [9] | Potency [7] | Potency [8] | Potency [5] | Potency [6]

CN[C@H](CC(C)C)C(=O)N[C@H]1C(=O)N[C@@H](CC(N)=O)C(=O)N[C@@H]2C(=O)N[C@H]3C(=O)N[C@H](C(=O)N[C@H](C(=O)O)c4cc(O)cc(O)c4-c4cc3ccc4O)[C@H](O)c3ccc(c(Cl)c3)Oc3cc2cc(c3O[C@@H]2O[C@H](CO)[C@@H](O)[C@H](O)[C@@H]2O[C@H]2C[C@](C)(N)[C@H](O)[C@H](C)O2)Oc2ccc(cc2Cl)[C@H]1O
inactive: Potency [1] | Potency [2] | Potency [3] | Potency [4] | Potency [8] | Potency [5] | Potency [6]
